Screens deposited in PubChem BioAssay by National Center for Advancing Translational Sciences (NCATS).
Compounds with a hit are over-represented: about 2.9% of the library has one in this group of screens.
Pol beta inh-1: blocks human DNA polymerase beta activity. AID 485314. Potency, µM (doses to about 114 µM), for the others: at the top dose activity change, negative = inhibition, most hits filed as inhibitors. Pol beta primer extension/strand displacement, fluorescence kinetic. 340,000 tested, 1.3% active; also: potency is read from the fitted curve at half-maximal effect; % is scaled to controls: 0 for no effect and ±100 for the full control effect
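Curves were derived by four-parameter Hill fits of normalized qHTS data. The kinetic fluorescent primer-extension read was taken at 0 and 10 min after 50 nM substrate, following a 15 min room-temperature preincubation of 10 nM enzyme with compounds.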
Pol eta inh-1: inhibitors of human DNA polymerase eta | Q9Y253 | recombinant Pol eta, fluorescent DNA replication assay | Potency, µM (series often up to 114 µM), for the others: at the highest dose activity change, negative = inhibition, most hits filed as inhibitors | 390,000 tested, 1.2% active; also: potency is read from the fitted curve at half-maximal effect; % is scaled to controls: 0 for no effect and ±100 for the full control effect
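Pol eta at 10 nM preincubated with compounds 15 min at room temperature; reaction started with fluorescent substrate (50 nM final) and read kinetically at 0 and 10 min.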
Pol iota inh: blocks human DNA polymerase iota activity | Pol iota fluorescent replication assay, 10 min | Potency, µM (doses to about 115 µM), for inactives: at the highest dose activity, negative = inhibition, most hits filed as inhibitors | 390,000 tested, 1% active; also: potency is read from the fitted curve at half-maximal effect
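Fluorescent replication assay read twice, at 0 min and 10 min after adding 50 nM (final) substrate. Enzyme (10 nM) and compounds were first incubated 15 min at room temperature; enzyme-free buffer wells were negative controls.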
PI5P4K alpha inh: blocks human PI5P4K alpha kinase activity. PI5P4Kalpha enzyme, ADP-Glo luminescence, 60 min; active compounds read low. max response, %. P48426. 330,000 tested, 1.2% active; active = max response of -50% or lower; inconclusive = between -30% and -50%; inactive = -30% or higher; also: value at the top dose of about 77 µM; % is scaled to controls: 0 for no effect and ±100 for the full control effect
Target sequence (P48426 whole entry, looked up): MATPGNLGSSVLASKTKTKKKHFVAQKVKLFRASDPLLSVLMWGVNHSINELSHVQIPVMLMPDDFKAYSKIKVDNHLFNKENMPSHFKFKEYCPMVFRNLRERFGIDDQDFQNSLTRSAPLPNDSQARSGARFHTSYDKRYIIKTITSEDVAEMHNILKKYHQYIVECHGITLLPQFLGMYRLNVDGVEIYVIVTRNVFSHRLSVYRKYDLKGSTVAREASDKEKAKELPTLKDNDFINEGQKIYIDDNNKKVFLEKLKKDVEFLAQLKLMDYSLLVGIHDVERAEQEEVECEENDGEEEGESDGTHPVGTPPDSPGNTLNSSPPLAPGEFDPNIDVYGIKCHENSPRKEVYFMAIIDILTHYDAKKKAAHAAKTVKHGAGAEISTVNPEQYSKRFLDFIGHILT
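Human PI5P4Kalpha with substrate in 0.038 M HEPES pH 7.4, 0.28 mM EGTA, 0.1% CHAPS, 5% DMSO; reaction started with 5 microM ATP (final), 60 min at room temperature. ADP formed read by ADP-Glo luminescence.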
POLK inh: DNA polymerase kappa (human) inhibition | Q9UBT6 | purified Pol kappa, fluorescent DNA synthesis assay, 10 min | Potency, µM (titrated, usually from 107 µM), for inactives: top-dose activity, negative = inhibition, actives largely listed as inhibitors | 400,000 tested, 0.53% active | AID 588579; also: potency is read from the fitted curve at half-maximal effect; % is scaled to controls: 0 for no effect and ±100 for the full control effect
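Fluorescent qHTS in 1536-well format: enzyme (10 nM) and compound sat 15 min at room temperature before 50 nM substrate (final) was added. Signal taken at 0 and 10 min; no-enzyme buffer wells were negative controls.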
12-LOX inh: inhibitors of human 12S-lipoxygenase ALOX12 | P18054 | purified 12hLO, xylenol orange hydroperoxide absorbance | Potency, µM (series often up to 108 µM), inactives show at the highest dose activity change, negative = inhibition, actives largely listed as inhibitors | 580,000 tested, 1.1% active | AID 1671190; also: potency is read from the fitted curve at half-maximal effect; % is scaled to controls: 0 for no effect and ±100 for the full control effect
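Purified human 12hLO at 150 nM in 25 mM Hepes, 0.01% Triton X-100, pH 7.0, preincubated 15 min at room temperature with compound. Reaction started with 40 uM arachidonic acid, 30 min at room temperature. Hydroperoxide measured by Fe-xylenol orange, 573/405 nm absorbance ratio.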
Pol beta inh-2: Human Pol beta inhibitor hit validation; shares compounds with Pol beta inh-1; Pol beta primer extension/strand displacement, fluorescence kinetic; Potency, µM, usual class: inhibitors; 250 tested, 87% active; AID 540280; calls by dose curve; also: potency is read from the fitted curve at half-maximal effect
Klenow counter: inhibits Klenow fragment polymerase in counter-screen | shares compounds with Pol beta inh-1 | activity change, negative = inhibition, % at 57.1 µM | 250 tested, under 10 active | AID 540300 | Klenow exo- polymerase counter-screen, fluorescent DNA substrate
HIV RT inh: inhibits HIV-1 reverse transcriptase in counter-screen; 250 tested, under 10 active; activity % (negative = inhibition, positive = activation), % at 57.1 µM; shares compounds with Pol beta inh-1; AID 540301; HIV-1 RT polymerase activity, counter-screen
POLB inh gel: validation of human DNA polymerase beta inhibitors; shares compounds with Pol beta inh-1; radiolabeled primer extension gel assay, phosphorimager; inhibition, % at 10 µM; 110 tested, 91% active;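 active = inhibition at 10 µM of 30% or more; inconclusive = no clear call, values can overlap the other calls; inactive = inhibition at 10 µM under 30%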
TbPGK inh: validation of Trypanosoma brucei phosphoglycerate kinase inhibitors. shares compounds with POLK inh. TbPGK coupled GAPDH assay, Kinase-Glo luminescence. Potency, µM (series often up to 57.5 µM), without a hit: top-dose activity change, negative = inhibition, actives largely listed as inhibitors. 500 tested, 79% active. AID 686980; also: potency is read from the fitted curve at half-maximal effect; % is scaled to controls: 0 for no effect and ±100 for the full control effect; nearly all actives have a fitted effect of over 65% in size
Target sequence (P07378 whole entry, looked up): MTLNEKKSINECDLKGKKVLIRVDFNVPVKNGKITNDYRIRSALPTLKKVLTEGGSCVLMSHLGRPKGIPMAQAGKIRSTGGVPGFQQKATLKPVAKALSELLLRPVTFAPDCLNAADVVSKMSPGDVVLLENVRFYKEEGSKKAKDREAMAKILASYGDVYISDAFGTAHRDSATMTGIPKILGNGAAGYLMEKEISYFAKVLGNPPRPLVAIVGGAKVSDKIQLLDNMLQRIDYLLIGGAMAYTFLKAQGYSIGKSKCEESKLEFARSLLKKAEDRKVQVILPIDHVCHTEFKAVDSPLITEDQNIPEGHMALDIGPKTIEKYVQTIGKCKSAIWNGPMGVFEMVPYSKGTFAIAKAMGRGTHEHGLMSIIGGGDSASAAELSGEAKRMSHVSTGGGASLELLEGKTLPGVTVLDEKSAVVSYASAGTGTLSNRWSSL
Pol iota confirm: Human Pol iota inhibitor confirmatory assay | shares compounds with POLK inh | Pol iota primer extension, TAMRA/BHQ fluorescence | Potency, µM, most hits filed as inhibitors | 1,500 tested, 77% active | AID 720496; also: potency is read from the fitted curve at half-maximal effect
Pol eta inh-2: Pol eta (human) inhibition, cherry-pick confirmation. shares compounds with Pol eta inh-1. Potency, µM, actives largely listed as inhibitors. Pol eta primer extension, TAMRA/BHQ fluorescence, 10 min. 2,600 tested, 64% active; also: potency is read from the fitted curve at half-maximal effect
ADP-Glo counter: ADP-Glo luciferase interference, PI5P4K counter-screen; AID 743285; Potency, µM (series often up to 76.9 µM), for inactives: top-dose activity change, negative = inhibition, most hits filed as inhibitors; shares compounds with PI5P4K alpha inh; ADP-Glo detection counter-screen, luciferase luminescence, no enzyme; 1,100 tested, under 10 active
Active calls of the source: *; ? = inconclusive; nt = not tested or not shown. Unless noted, calls follow the shape of the dose curve; as a rule, active = well fitted curve in the direction sought with a large enough effect; inconclusive = small, poorly fitted or top-dose-only effect, or another doubt; inactive = no such curve, though single readings can be large; an effect the other way counts as inactive or inconclusive.

SMILES | Pol beta inh-1 | Pol eta inh-1 | Pol iota inh | PI5P4K alpha inh | POLK inh | 12-LOX inh | Pol beta inh-2 | Klenow counter | HIV RT inh | Pol iota confirm | ADP-Glo counter | others
Cn1c(SCC(=O)Nc2ccc3nc(SCC(=O)N4CCCC4)sc3c2)nnc1-c1ccccc1 | 7.1µM* | 14µM* | ? | -64* | 79µM* | -17% | 13* | -8 | 19 | 75* | -7%
O=C1NC(=O)/C(=C\c2ccc(O)cc2O)S1 | 1.6µM* | 2.8µM* | ? | -92* | 11µM* | 40µM* | nt | nt | nt | 30* | nt | Pol eta inh-2=27*
O=C(COC(=O)c1cccc(S(=O)(=O)N2CCN(c3ccccc3)CC2)c1)NCc1ccco1 | 20µM* | 8.9µM* | ? | -54* | 79µM* | 6% | 13* | -33 | 10 | 75* | -3% | Pol eta inh-2=43*
COc1ccc(CCn2c(O)cc3nn(-c4nc5ccccc5s4)c(=O)c-3c2C)cc1 | 1.8µM* | 50µM* | ? | -81* | 22µM* | ? | ? | -32 | 36 | nt | 3% | POLB inh gel=97*
CCN1c2cc(C(=O)Nc3ccc4c(c3)OCCO4)ccc2C(=O)N2CCCC21 (centres undefined) | nt | nt | nt | nt | nt | 1% | nt | nt | nt | nt | nt
CCOC(=O)Cc1csc(NC(=O)Cc2cccs2)n1 | 14µM* | 18µM* | ? | -58* | ? | -22% | ? | -5 | 15 | nt | 0%
OCCCc1cn(-c2ccccc2)c2ccccc12 | 1% | -26% | 40% | 19 | -12% | -2% | nt | nt | nt | nt | nt
CCOCc1cc(CN2CCN(c3ccccc3OC)CC2)c(O)c2ncccc12 | 30% | nt | 28% | nt | -2% | ? | nt | nt | nt | nt | nt
CC1(C)CC(=O)C(C(c2cc([N+](=O)[O-])ccc2Cl)C2C(=O)CC(C)(C)CC2=O)C(=O)C1 | nt | -10% | 22% | 4 | -5% | 150% | nt | nt | nt | nt | nt
N/C(=N\OC(=O)c1ccccc1)c1ccccn1 | 21% | -19% | 9% | ? | -1% | -2% | nt | nt | nt | nt | nt | TbPGK inh=10µM*
CCn1cc(C(=O)O)c(=O)c2cc(F)c(N3CCN(S(=O)(=O)c4ccc(NC(=O)OC)cc4)CC3)cc21 | ? | ? | 17% | -6 | 2% | 12% | nt | nt | nt | 34* | nt
Cc1cc(C)c2nc(Nc3nc(-c4ccccc4)cc(=O)[nH]3)nc(C)c2c1 | ? | 5% | -13% | -7 | -10% | 2% | nt | nt | nt | nt | nt
Cc1ccc(C(=O)Nc2cc(S(=O)(=O)N3CCOCC3)ccc2N2CCCC2)cc1 | nt | -25% | 10% | -4 | -5% | -8% | nt | nt | nt | nt | nt
O=C(NCc1ccco1)c1cccnc1-c1nc2ccccc2s1 | -15% | ? | 9% | ? | -16% | ? | nt | nt | nt | nt | nt
Cc1cc2oc(C(=O)Nc3ccc(S(=O)(=O)Nc4nccs4)cc3)cc(=O)c2cc1Cl | 13µM* | 20µM* | ? | -52* | -75% | -9% | 14* | -29 | 18 | nt | 0% | Pol eta inh-2=76*
CCC(=O)N1CCCN(CCOC)c2ccccc21 | nt | nt | nt | nt | nt | 33% | nt | nt | nt | nt | nt
Cc1c(O)cc2c(c1O)C(=O)CC(c1ccc(O)cc1)O2 (centres undefined) | 1.3µM* | 8.9µM* | ? | -80* | 14µM* | 6% | 5* | -20 | 27 | nt | nt | Pol eta inh-2=?
O=C(Nc1cccc(Cl)c1N1CCCCC1)c1ccc2c(c1)OCCO2 | 1% | -19% | 6% | 2 | 3% | -24% | nt | nt | nt | nt | nt
O=C(CSc1nc2ccccc2o1)NCC(=O)N1CCCC1 | nt | nt | nt | nt | nt | 8% | nt | nt | nt | nt | nt
CCNC(=O)COC(=O)c1cc(-c2ccco2)nc2ccccc12 | 13µM* | 20µM* | 8.9µM* | -78* | 35µM* | 7.1µM* | 25* | -20 | 5 | 34* | 3% | POLB inh gel=98*;Pol eta inh-2=38*
O=C(Nc1cccc(S(=O)(=O)NC2=NCCC2)c1)c1cc(-c2ccco2)nc2ccccc12 | 3.5µM* | 10µM* | 8.9µM* | -75* | 32µM* | ? | 4.5* | -39 | 6 | 34* | -4% | Pol eta inh-2=24*
N=C1/C(=C/c2ccc(-c3cccc(C(=O)O)c3)o2)C(=O)N=C2SC(CC(=O)N3CCOCC3)=NN12 | ? | 3.5µM* | 3.5µM* | -83* | ? | -20% | nt | nt | nt | 17* | nt | Pol eta inh-2=4.8*
COc1ccc(-c2c(C)c3ccc(OS(=O)(=O)c4ccc(F)cc4)cc3oc2=O)cc1OC | nt | nt | nt | nt | nt | 6% | nt | nt | nt | nt | nt
O=C(O)CCCN1C(=O)/C(=C\c2ccc(-c3nc4ccccc4s3)o2)SC1=S | 16µM* | 16µM* | ? | -20 | ? | 40µM* | nt | nt | nt | nt | nt | TbPGK inh=?;Pol eta inh-2=34*
Cc1csc(NC(=O)c2cc(-c3ccco3)nc3ccccc23)n1 | 7.9µM* | 25µM* | ? | -57* | ? | 25µM* | 11* | -34 | 23 | nt | -8% | Pol eta inh-2=76*
CC1=C(C(=O)Nc2ccccc2)C(c2ccc(C)cc2)NC(=S)N1 (centres undefined) | nt | nt | nt | nt | nt | -32% | nt | nt | nt | nt | nt
S=c1[nH]nc(COc2cccc3ccccc23)n1Cc1ccccc1 | -16% | 2% | 19% | 0 | -8% | ? | nt | nt | nt | nt | nt
O=C(Nc1nc(C23CC4CC(CC(C4)C2)C3)cs1)C(c1ccccc1)c1ccccc1 | nt | nt | nt | nt | nt | -10% | nt | nt | nt | nt | nt
